Rows were chosen to be rich in hits. Some 2.6% of all compounds tested hit in one or more screens of this group.
LGR2 inh: inhibitors of bursicon-induced Drosophila LGR2 receptor cAMP signaling; inhibition, % at 9.99 µM; actives 0.35% (n = 380,000); HEK293 LGR2, CRE-luciferase, bursicon-stimulated, 4 h;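 active = drop in luminescence signal, shown as inhibition above about 50% in the replicate tests, limit read from the data, passing the limit was not always enough; inconclusive = probably only some replicates passing the limit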;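 also: agonist challenge used bursicon conditioned medium at about half maximal strength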
TWEAK-Fn14 inh: inhibitors of TWEAK-Fn14 interaction signaling; TWEAK-stimulated Fn14 reporter cells, luciferase luminescence, 8 h; actives 2% (n = 360,000); inhibition, % at 10 µM; in the data active = inhibition above about 50%
TROY signal inh: inhibitors of TROY-dependent NF-kB signaling | Q293 LMP1-TROYcd NF-kB luciferase reporter, 4 h | inhibition, % at 10 µM | actives 0.98% (n = 360,000) | AID 1347056;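 active = compounds whose plate-normalised and pattern-corrected inhibition of the luciferase reporter signal at the single screening dose is 50% or more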
CF NFkB inh: inhibitors of cystic fibrosis induced NF-kB; actives 0.86% (n = 360,000); KKLEB NF-kB-GFP reporter, PAF-induced, GFP fluorescence overnight; inhibition, % at 5 µM;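 active = at least 50% inhibition at 5 µM, scaled per plate between neutral and stimulator controls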;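 also: PAF is a Pseudomonas aeruginosa culture filtrate used as stimulus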
KKLEB cytotox: counter-screen for CF NF-kB inhibitors: cytotoxicity; actives 0.36% (n = 360,000); KKLEB CF airway cells viability, ATPlite luminescence, overnight; hits give low values; cells stimulated with P. aeruginosa culture filtrate; activity change (cytotoxicity), % at 5 µM;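 active = corrected activity change at or below -50% at 5 µM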
EWS-Fli block: blocks EWS/Fli oncoprotein-driven transcription; A673 NR0B1-luciferase reporter, viability-normalised; inhibition, % at 12.6 µM; actives 0.67% (n = 350,000);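 active = mean inhibition of at least 50% after viability correction, with every replicate also passing that limit; inconclusive = mean reaches 50% but only one of two replicates passes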;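 also: firefly luciferase signal divided by Alamar Blue viability fluorescence both relative to DMSO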
Each line names hits and unclear results; the compound was inactive in the other large screens; ! = a repeat was not active.

Cc1nc(S/C(=C\c2ccc(OCc3ccccc3Cl)cc2)C(=O)O)n[nH]1	TWEAK-Fn14 inh 82.8 (no result: TROY signal inh, EWS-Fli block)
O=C(NC(=S)N1CCCc2ccccc21)c1ccco1	TWEAK-Fn14 inh 52, TROY signal inh 53
COc1ccc(C(=O)Nc2ccc(S(=O)(=O)N3CCc4ccccc43)cc2)cc1	TWEAK-Fn14 inh 80 (no result: LGR2 inh, EWS-Fli block)
O=C(NCc1ccco1)c1cnn2c(C(F)F)cc(-c3ccccc3)nc12	none (no result: LGR2 inh, EWS-Fli block)
C[C@@H]1CN([C@H](C)CO)C(=O)c2cc(NC(=O)Nc3ccccc3)ccc2O[C@@H](C)CCCCO[C@H]1CN(C)C(=O)Cc1ccccc1	none (no result: TWEAK-Fn14 inh, TROY signal inh, CF NFkB inh, KKLEB cytotox)
CCc1ccc(OCC(=O)Nc2ccc(-c3cc4ccccc4oc3=O)c(OC)c2)cc1	TWEAK-Fn14 inh 73 (no result: EWS-Fli block)
CN(CCOc1ccccc1)C(=O)c1ccc2c(c1)OCO2	none
COc1cccc(/C=C(/C(=O)OCC(N)=O)c2ccccc2)c1	none
O=C1c2ccccc2NC(c2cccc(O)c2)N1O (stereo unspecified)	TROY signal inh 82.8
CCC(C)Nc1nc(-c2cccc(OC)c2O)nc2ccccc12 (stereo unspecified)	TWEAK-Fn14 inh 64, TROY signal inh 60 (no result: LGR2 inh, EWS-Fli block)
C=C1C(=O)[C@]23C[C@H]1CCC2[C@]1(C)CCC[C@@](C)(C(=O)O)C1C[C@@H]3O (stereo partly specified)	TWEAK-Fn14 inh 96.8, TROY signal inh 59.0, CF NFkB inh 92.6, KKLEB cytotox -82.8
COCCNC(=O)C[C@@H]1CC[C@@H]2[C@H](COC[C@H](O)CN2S(=O)(=O)c2ccccc2C)O1	none (no result: TWEAK-Fn14 inh, TROY signal inh, CF NFkB inh, KKLEB cytotox)
Nc1nc(CSC(=S)N2CCN(c3ccccc3)CC2)nc(Nc2ccc(F)cc2)n1	TWEAK-Fn14 inh 50 (no result: EWS-Fli block)
COC(=O)c1ccccc1NC1=C/C(=N\S(=O)(=O)c2cccs2)c2ccccc2C1=O	LGR2 inh 91, TWEAK-Fn14 inh 99, TROY signal inh 51!, CF NFkB inh 83, KKLEB cytotox -72
CN(C)c1ccc(C(=O)c2ccccc2)cc1	none (no result: LGR2 inh, EWS-Fli block)
COc1ccc(OCCN(C)Cc2ccccc2)cc1	none (no result: LGR2 inh, EWS-Fli block)
O=C(Nc1nc2ccccc2[nH]1)c1ccc(F)cc1	TWEAK-Fn14 inh 69
CCOc1cc(CNCCc2ccc(S(N)(=O)=O)cc2)ccc1OCc1ccc(Cl)cc1	TWEAK-Fn14 inh 86 (no result: LGR2 inh, EWS-Fli block)
COc1ccc(-c2cc(C(=O)Nc3sc4c(c3C#N)CCCC4)c3ccccc3n2)cc1	none
C[C@H](CO)N1C[C@H](C)[C@@H](CN(C)S(=O)(=O)c2ccc(Cl)cc2)OCCCC[C@H](C)Oc2ccc(NC(=O)CCC(F)(F)F)cc2C1=O	none (no result: TWEAK-Fn14 inh, TROY signal inh, CF NFkB inh, KKLEB cytotox)
Cc1noc(C)c1S(=O)(=O)Nc1ccc2c(c1)C(=O)N([C@@H](C)CO)C[C@H](C)[C@@H](CN(C)C(=O)Nc1ccc(C(F)(F)F)cc1)O2	none (no result: TWEAK-Fn14 inh, TROY signal inh, CF NFkB inh, KKLEB cytotox)
COc1ccc(-n2c(-c3cc(-c4ccccc4)sc3N)n[nH]c2=S)cc1	none
CCOC(=O)[C@@H]1[C@H]2COc3cc(OC)ccc3[C@@H]2N2C(=O)N(c3ccc(C(F)(F)F)cc3)C(=O)[C@@]12C	none
C[C@H]1CN([C@@H](C)CO)C(=O)c2cc(NC(=O)c3ccncc3)ccc2O[C@H]1CN(C)Cc1ccccc1	none (no result: TWEAK-Fn14 inh, TROY signal inh, CF NFkB inh, KKLEB cytotox)
C[C@H]1CN([C@@H](C)CO)C(=O)c2cc(/C=C/c3ccccc3)cnc2O[C@@H]1CN(C)S(=O)(=O)c1cn(C)cn1	none (no result: TWEAK-Fn14 inh, TROY signal inh, CF NFkB inh, KKLEB cytotox)
Cc1cc(C)c(Cc2c(C)nc3c(C(=O)NCc4ccco4)cnn3c2C)c(C)c1	LGR2 inh 56.0, TWEAK-Fn14 inh 72.5, TROY signal inh 87.9
CCNC(=O)C[C@@H]1CC[C@H]2[C@@H](COC[C@@H](O)CN2C(=O)Nc2ccc3c(c2)OCO3)O1	none (no result: TWEAK-Fn14 inh, TROY signal inh, CF NFkB inh, KKLEB cytotox)
CC(C)CC(=O)Nc1ccc(-c2nc3ccccc3c(=O)[nH]2)cc1	TWEAK-Fn14 inh 61 (no result: LGR2 inh)
COc1ccccc1N=C(C)C1=C(O)CC(c2ccccc2)CC1=O (stereo unspecified)	CF NFkB inh 53
COc1cccc(C#Cc2cnc3c(c2)C(=O)N([C@@H](C)CO)C[C@@H](C)[C@@H](CN(C)C(=O)C2CCOCC2)O3)c1	none (no result: TWEAK-Fn14 inh, TROY signal inh, CF NFkB inh, KKLEB cytotox)
Cc1noc(C)c1NC(=O)Nc1ccc2c(c1)C(=O)N([C@H](C)CO)C[C@@H](C)[C@H](CN(C)Cc1ccc3c(c1)OCO3)O2	none (no result: TWEAK-Fn14 inh, TROY signal inh, CF NFkB inh, KKLEB cytotox)
O=C(Nc1ccc(N2CCN(c3ccc(C(F)(F)F)cn3)CC2)nc1)c1cccs1	none (no result: LGR2 inh)
COC(=O)c1ccccc1NC(=O)c1nc(S(=O)(=O)Cc2ccccc2)ncc1Cl	TWEAK-Fn14 inh 76.2, TROY signal inh 57.7, CF NFkB inh 95.7, KKLEB cytotox -95.1, EWS-Fli block 62.9
C[C@H](NC(=O)[C@H]1[C@H](CO)[C@H]2Cn3c(cccc3=O)[C@@H]1N2CCC(F)(F)F)c1ccccc1	none (no result: TWEAK-Fn14 inh, TROY signal inh, CF NFkB inh, KKLEB cytotox)
